# Source: PubChem BioAssay (NCATS)
# Results filed as inconclusive are left out. A call without a number means that no potency is given here. Unmarked numbers belong to inactive results. The source made the active and inactive calls. The call rests on the fitted dose curve; in most records, active means well fitted curve in the direction sought with a large enough effect; inconclusive means small, poorly fitted or top-dose-only effect, or another doubt; inactive means no such curve, though single readings can be large; an effect the other way counts as inactive or inconclusive. Where a SMILES comes first, the peptide text is derived from it. [ ]: non-standard residue; d: D form. The star is where a group is joined. Fmoc = O=C(OCC1c2ccccc2-c2ccccc21)*; AMC = Cc1cc(=O)oc2cc(N*)ccc12; Cha = N[CH](CC1CCCCC1)C(=O)O; Nle = CCCC[C@H](N)C(=O)O
# What was measured:
# [1] = tested on: Zika virus NS2B-NS3 protease; experiment: Primary screen GU AMC qHTS for Zika virus inhibitors (AID 1347154); further: nearly all actives have a fitted effect of over 70% in size; further: potency means the concentration at half of the fitted maximal effect
# Method in brief: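 Unlinked Zika NS2B hydrophilic domain/NS3 protease domain noncovalent complex (25 nM final) in 10 mM Tris-HCl pH 8.0, 0.01% Tween 20, with AMC peptide substrate. Fluorescence (ex 340, em 450 nm) change over 15 min, room temperature; percent inhibition fitted to 4-parameter Hill equation.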
# [2] = Primary qHTS for small molecule stabilizers of the endoplasmic reticulum resident proteome: Secreted ER Calcium Modulated Protein (SERCaMP) assay (AID 1508630)
# Method in brief: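 GLuc-SERCaMP-expressing SH-SY5Y cells, pretreated 16 h with compound, are challenged with thapsigargin to empty ER calcium stores; after 4 h, coelenterazine is added directly to the medium and luminescence is imaged.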
Compound,Potency [1],Potency [2],"activity change, negative = inhibition [1]","activity change, negative = inhibition [2]"
CC(N)COC(=O)C(CCCCN)NC(=O)Cc1c(-c2ccc3ccccc3c2)[nH]c2c1ccc1ccccc12 (stereo not given),inactive,inactive,–,–
C[C@@](N)(C(=O)O)[C@@H]1C[C@@H]1C(=O)O,inactive,inactive,–,–
CCCCCCCCCCOCCC(=O)O,–,–,12.5% [at 6.83 µM],-6.7% [at 3.88 µM]
N[C@@]1(C(=O)O)CO[C@H]2[C@H](C(=O)O)[C@H]21,inactive,inactive,–,–
CC(N)CCCP(=O)(O)O (stereo not given),inactive,inactive,–,–
O=c1oc(-c2ccc(C(F)(F)F)cc2)nn1Cc1cc(Cl)ccc1O,inactive,inactive,–,–
NC(CC(=O)Nc1ccc(Oc2cc(F)c(F)cc2Br)cc1)C(=O)O (stereo not given),inactive,inactive,–,–
CCCCCCCCCCC/C=C\C/C=C\CCCC(=O)O,–,–,7.9% [at 6.83 µM],-21.5% [at 3.88 µM]
Nc1cc(N2CCCCC2)nc(N)[n+]1OS(=O)(=O)[O-],inactive,inactive,–,–
CC1=C(/C=C/C(=C/C=C/C(C)=C/C(=O)O)c2ccc(C)cc2)C(C)(C)CCC1,inactive,inactive,–,–
C[C@H](CCC(=O)O)C1CC[C@H]2C3CC[C@@H]4C[C@H](O)CC[C@]4(C)C3C[C@H](O)[C@]12C (stereo not given in full),inactive,inactive,–,–
C[C@H](CC[C@@H]1OC1(C)C)C1CC[C@H]2[C@@H]3CC=C4C[C@@H](O)CC[C@]4(C)[C@H]3CC[C@]12C (stereo not given in full),inactive,inactive,–,–
Oc1ccc(-c2c(-c3ccccc3)nn3c(C(F)(F)F)cc(C(F)(F)F)nc23)cc1,inactive,inactive,–,–
CCCCCCCCCCC1=C(C)C(=O)C(OC)=C(OC)C1=O,inactive,inactive,–,–
N[C@H](C(=O)O)[C@H]1C[C@H]1C(=O)O,inactive,inactive,–,–
CCc1c2c(nc3ccc(OC(=O)N4CCC(N5CCCCC5)CC4)cc13)-c1cc3c(c(=O)n1C2)COC(=O)C3(O)CC (stereo not given),29.9 µM (active),inactive,–,–
CCCCCCCCCCCCCC(=O)N[C@H](C)[C@@H](O)c1ccccc1,–,–,6.45% [at 6.83 µM],-4.17% [at 3.88 µM]
Cc1ccccc1N1CCN(S(=O)(=O)CC23CCC(CC2NC(=O)C(N)CCS(C)(=O)=O)C3(C)C)CC1 (stereo not given),inactive,inactive,–,–
COc1c(O)cc2oc(-c3ccc(O)cc3)cc(=O)c2c1O,inactive,inactive,–,–
CCCCCCCCCC(=O)OCC(CO)OC(=O)CCCCCCCCC (stereo not given),–,–,1.45% [at 6.83 µM],-13.4% [at 3.88 µM]

Compound,Potency [1],Potency [2],"activity change, negative = inhibition [1]","activity change, negative = inhibition [2]"
COC(=O)/C=C/c1cc(O)ccc1O,inactive,inactive,–,–
Nc1ccccc1C(=O)C[C@H](N)C(=O)O,inactive,inactive,–,–
CCCCC[C@H](O)/C=C/[C@H]1C=CC(=O)[C@@H]1CCCCCCC(=O)O,–,–,16.3% [at 6.83 µM],-11.3% [at 3.88 µM]
N[C@@H](Cn1c2c(c(=O)[nH]c1=O)CCC2)C(=O)O,inactive,inactive,–,–
COC(=O)CNC(=O)C(=O)OC,–,–,11.4% [at 6.83 µM],-16.2% [at 3.88 µM]
N[C@@]1(C(=O)O)CN[C@@H](C(=O)O)C1,inactive,inactive,–,–
CCCCCCCCCCCCCCC(F)C(=O)O (stereo not given),–,–,19.7% [at 6.83 µM],10.1% [at 3.88 µM]
CC(C)ON(CC(=O)NO)S(=O)(=O)c1ccc(-c2ccccc2)cc1,inactive,inactive,–,–
Cn1cnc2c(ncn2[C@@H]2O[C@H](CO)[C@@H](O)[C@H]2O)c1=N,inactive,inactive,–,–
O=P(O)(O)C(O)c1ccc2ccccc2c1 (stereo not given),inactive,inactive,–,–
CCCC(=O)Nc1nc2c(ncn2[C@@H]2O[C@H]3COP(=O)(O)O[C@@H]3[C@@H]2OC(=O)CCC)c(=O)[nH]1,inactive,inactive,–,–
COC(=O)/C=C/c1ccc(C(=O)NCC(=O)N[C@@H](CCC(=O)OC)C(=O)N[C@@H](CC(C)C)C(N)=O)cc1,inactive,inactive,–,–
COc1ccc(CCNC(=O)C(=O)c2c[nH]c3ccccc23)cc1,inactive,inactive,–,–
CCCCC/C=C\C\C=C/C=C/C=C/[C@@H](SCC(NC(C)=O)C(=O)O)[C@@H](O)CCCC(=O)O (stereo not given in full),–,–,13.7% [at 0.59 µM],-5.72% [at 0.478 µM]
COc1ccc2[nH]cc(CCNC(=O)C3CC3)c2c1,inactive,inactive,–,–
CC1=C(/C=C/C(C)=C/C=C/C(C)=C/C(=O)O)C(C)(C)CCC1O (stereo not given),inactive,inactive,–,–
CC1=C(C(=O)OC(C)C)[C@@H](c2cccc3nonc23)C([N+](=O)[O-])=C(C)N1,inactive,inactive,–,–
O=Cc1c2[nH]c3ccccc3c2cc2[nH]c3ccccc3c12,inactive,inactive,–,–
COc1oc(=O)c2cc(N)ccc2c1Cl,inactive,inactive,–,–
Nc1nc2c(ncn2[C@@H]2O[C@H](COP(=O)(O)OP(=O)(O)OP(=O)(O)O)[C@@H](O)C2O)c(=O)[nH]1 (stereo not given in full),inactive,inactive,–,–

Compound,Potency [1],Potency [2],"activity change, negative = inhibition [1]","activity change, negative = inhibition [2]"
CCCCC[C@H](O)/C=C/[C@@H]1[C@@H](CC(=O)CCCCC(=O)O)[C@@H](O)C[C@H]1O,–,–,7.57% [at 6.83 µM],35.8% [at 3.88 µM]
CC/C=C\C/C=C\C/C=C\CCCCCCCCCC(=O)O,–,–,1.1% [at 6.83 µM],4.31% [at 3.88 µM]
CCCCC[C@H](O)/C=C/C=C\CCCCCCCC(=O)O,inactive,inactive,–,–
NC(C(=O)O)C(CC(=O)O)c1ccc(Cl)cc1 (stereo not given),inactive,inactive,–,–
Nc1ncnc2c1nc(Br)n2[C@@H]1O[C@H]2COP(=O)(O)O[C@@H]2[C@@H]1O,inactive,inactive,–,–
CCCC[C@@H](C=O)NC(=O)[C@H](CC(C)C)NC(=O)[C@H](CC(C)C)NC(C)=O (Ac-Leu-Leu-[Nle]-aldehyde),inactive,inactive,–,–
H-EQKQLQ-OH,–,–,7.08% [at 6.83 µM],-18.8% [at 3.88 µM]
CC(CCCCC(=O)Nc1ccc(C(F)(F)F)cc1)NCCc1cnc[nH]1 (stereo not given),inactive,inactive,–,–
N[C@H](CS)C(=O)O,inactive,inactive,–,–
COc1c(O)c2c(=O)cc(OC)c3c4c(OC)cc(=O)c5c(O)c(OC)c(C[C@@H](C)OC(=O)c6ccccc6)c(c(c1C[C@@H](C)OC(=O)Oc1ccc(O)cc1)c23)c54,–,–,10.7% [at 4.99 µM],121% [at 3.88 µM]
Cc1cc(=O)oc2cc(NC(=O)C(CCCCN)NC(=O)C(CC3CCCCC3)NC(=O)OCC3c4ccccc4-c4ccccc43)ccc12 (stereo not given) (Fmoc-[Cha]-Lys-{AMC}; configuration not given here),18.9 µM (active),inactive,–,–
NCCCCCc1cnc[nH]1,inactive,inactive,–,–
N[C@@H](Cc1cc(I)c(Oc2ccc(O)cc2)c(I)c1)C(=O)O,inactive,inactive,–,–
N#CC(C#N)=C(N)/C(C#N)=C/c1ccc2[nH]ccc2c1,inactive,inactive,–,–
C=C1CC2COC(=O)C2(Cc2ccc3ccccc3c2)C1 (stereo not given),inactive,inactive,–,–
CC1CCC(C(C)C)C(P(=O)(c2ccccc2)c2ccccc2)C1 (stereo not given),inactive,inactive,–,–
c1ccc(CN(CCN(Cc2ccccn2)Cc2ccccn2)Cc2ccccn2)nc1,inactive,inactive,–,–
CC(=O)N[C@@H](CSC/C=C(\C)CCC=C(C)C)C(=O)O,inactive,inactive,–,–
CC[C@H](C)[C@H](NC(=O)[C@H](C)NC(=O)[C@H](CC(N)=O)NC(=O)[C@H](CCCCN)NC(=O)[C@H](Cc1ccccc1)NC(=O)[C@H](CC(C)C)NC(=O)[C@@H](NC(=O)[C@@H](NC(=O)[C@H](CC(C)C)NC(=O)[C@@H]1CCCN1C(=O)[C@@H](NC(=O)[C@H](CCC(N)=O)NC(=O)[C@H](CO)NC(=O)[C@H](CCCCN)NC(=O)[C@H](CCC(=O)O)NC(=O)[C@H](CO)NC(=O)[C@@H](NC(=O)[C@H](CCSC)NC(=O)[C@H](Cc1ccccc1)NC(=O)CNC(=O)CNC(=O)[C@@H](N)Cc1ccc(O)cc1)[C@@H](C)O)[C@@H](C)O)C(C)C)[C@@H](C)O)C(=O)N[C@H](C(=O)N[C@@H](CCCCN)C(=O)N[C@@H](CC(N)=O)C(=O)N[C@@H](C)C(=O)N[C@@H](Cc1ccc(O)cc1)C(=O)N[C@@H](CCCCN)C(=O)N[C@@H](CCCCN)C(=O)NCC(=O)N[C@@H](CCC(=O)O)C(=O)O)[C@@H](C)CC,–,–,2.8% [at 6.83 µM],-16.9% [at 3.88 µM]
CCC(=O)NC1Cc2ccccc2C(c2ccccc2)C1 (stereo not given),inactive,inactive,–,–
